Experimental findings from PubChem BioAssay (Tox21) are described below.

A number with no mark means an inactive call. Inconclusive results are not listed. Calls of active or inactive are those of the source. Unless noted, calls follow the shape of the dose curve; as a rule, active = well fitted curve in the direction sought with a large enough effect in the repeat runs; inconclusive = weak or mixed curves; inactive = no such curve, though single readings can be large; an effect the other way counts as inactive or inconclusive.

The nature of assay [1]: qHTS assay to test for compound auto fluorescence at 535 nm (green) in HEK293 cells (AID 720680).
Assay [2] can be described thus: qHTS assay to test for compound auto fluorescence at 460 nm (blue) in HEK293 cell free culture (AID 720681). An outline of the steps:
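Test compounds were pinned into cell-free culture medium (DMEM with 10% FBS) and fluorescence was read directly at Ex/Em 405/460 nm. Signals were expressed as fluorescence equivalents of triamterene, with DMSO vehicle as control.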

Assay [3] in a line: qHTS assay to test for compound auto fluorescence at 535 nm (green) in HEK293 cell free culture (AID 720682). The gist of the method: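 Measurement is a direct plate read of green fluorescence (485 nm in, 535 nm out) after compound addition to serum-supplemented DMEM lacking cells, with fluorescein used to express intensities.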
Assay [4] in a line: qHTS assay to test for compound auto fluorescence at 590 nm (red) in HEK293 cell free culture (AID 720683). An outline of the steps: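 Tox21 10K library compounds were pinned into cell-free DMEM with 10% FBS and fluorescence was read at excitation 540 nm. Activity is expressed as Rose Bengal sodium equivalency.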
On the technique in general: qHTS replaces the single test concentration by a dilution series.

A short description of assay [5]: qHTS assay to test for compound auto fluorescence at 590 nm (red) in HepG2 cell free culture (AID 720684). The gist of the method: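 Ex 540 / Em 590 nm read of compound in cell-free MEM (10% FBS). Rose Bengal sodium reference.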
Assay [6] can be described thus: qHTS assay to test for compound auto fluorescence at 460 nm (blue) in HepG2 cell free culture (AID 720685). The gist of the method: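 Cell-free plates of MEM plus 10% FBS received 23 nL compound or DMSO vehicle; blue-channel (405/460 nm) intensity scored against triamterene as reference fluorophore.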
Assay [7] can be described thus: qHTS assay to test for compound auto fluorescence at 535 nm (green) in HepG2 cell free culture (AID 720686).
The nature of assay [8]: qHTS assay to test for compound auto fluorescence at 460 nm (blue) in HepG2 cells (AID 720687). An outline of the steps:
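Cells (2,000/well in MEM with 10% FBS) attached overnight at 37 C, then were exposed to compound or DMSO for 1 hr at 37 C, 5% CO2. Fluorescence read at Ex/Em 405/460 nm, expressed as triamterene-equivalent signal.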

In assay [9] the target is Glucocorticoid receptor (Homo sapiens) (UniProt P04150). Nature of the assay: qHTS assay to identify small molecule agonists of the glucocorticoid receptor (GR) signaling pathway (AID 720691; active = well fitted activation curve with a large enough effect in the signal ratio in the repeat runs, not every such curve was filed as active; the % refers to the signal ratio). The gist of the method:
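Compounds in DMSO, alongside positive controls, were added to GR-bla HeLa reporter cells and incubated 18 h at 37 C; GRE-driven beta-lactamase was detected by fluorescence after 2 h with FRET substrate at room temperature.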

Assay [10] can be described thus: qHTS assay to identify small molecule antagonists of the glucocorticoid receptor (GR) signaling pathway - cell viability counter screen (AID 720693). Also: nearly all actives have a fitted effect of over 55% in size.
Assay [11] in a line: qHTS assay for identifying genotoxic compounds that show differential cytotoxicity against isogenic chicken DT40 cell lines with known DNA damage response pathways - wild type cell line (AID 743012). Also: nearly all actives have a fitted effect of over 60% in size. An outline of the steps: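 Viability of DNA repair-proficient chicken DT40 cells was assessed by CellTiter-Glo luminescence following 40 h compound exposure at 37 C/5% CO2.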
A short description of assay [12]: qHTS assay for identifying genotoxic compounds that show differential cytotoxicity against isogenic chicken DT40 cell lines with known DNA damage response pathways - Rev3 mutant cell line (AID 743014). Also: nearly all actives have a fitted effect of over 55% in size.
Assay [13] can be described thus: qHTS assay to identify small molecule antagonists of the androgen receptor (AR) signaling pathway - cell viability counter screen (AID 743033; also: nearly all actives have a fitted effect of over 45% in size).
Assay [14] deals with Androgen receptor (Homo sapiens) (UniProt P10275). As to the kind of experiment: qHTS assay to identify small molecule antagonists of the androgen receptor (AR) signaling pathway (AID 743035; active = well fitted inhibition curve with a large enough effect in the signal ratio in the repeat runs, not every such curve was filed as active; the % refers to the signal ratio). An outline of the steps:
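Reporter HEK293 cells were exposed to compounds and R1881 overnight (16 h, 37C); beta-lactamase activity was then quantified by FRET fluorescence.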

Assay [15] has the same target. As to the kind of experiment: qHTS assay to identify small molecule agonists of the androgen receptor (AR) signaling pathway (AID 743036; active = well fitted activation curve with a large enough effect in the signal ratio in the repeat runs, with a control signal flat, not every such curve was filed as active; the % refers to the signal ratio). The gist of the method: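 Beta-lactamase under UAS control, stably integrated in HEK293 GripTite cells, reports receptor activation. After 16 h compound treatment, cells received FRET substrate for 2 h at room temperature before fluorescence reading.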

The target is the same in assay [16]. As to the kind of experiment: qHTS assay to identify small molecule agonists of the androgen receptor (AR) signaling pathway using the MDA cell line (AID 743040; also: nearly all actives have a fitted effect of over 20% in size). The gist of the method:
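Cell-based luciferase reporter: MDA-kb2, MMTV promoter (AR + GR response elements). 16 h compound exposure at 37C; ONE-Glo, 30 min RT, luminescence.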

Assay [17] is described as follows: qHTS assay to identify small molecule antagonists of the androgen receptor (AR) signaling pathway using the MDA cell line - cell viability counter screen (AID 743041; also: nearly all actives have a fitted effect of over 45% in size). The gist of the method:
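In this qHTS counter assay, fluorescence intensity after CellTiter-Fluor addition indicated viability of MDA-kb2 AR-luc cells given compounds and R1881 for 16 h at 37C.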

Assay [18] has as its target Androgen receptor (Homo sapiens) (UniProt P10275). Nature of the assay: qHTS assay to identify small molecule antagonists of the androgen receptor (AR) signaling pathway using the MDA cell line (AID 743042; also: nearly all actives have a fitted effect of over 55% in size). An outline of the steps:
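MDA-kb2 cells (human breast carcinoma, stably carrying an MMTV-luciferase reporter responsive to AR and GR) were plated at 3,000 cells/well and preincubated 5 hr at 37C, then given compound plus R1881 agonist for 16 h. ONE-Glo luminescence was read.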

Assay [19] is described as follows: qHTS assay for identifying genotoxic compounds that show differential cytotoxicity against isogenic chicken DT40 cell lines with known DNA damage response pathways - Rad54/Ku70 mutant cell line (AID 743015). Also: nearly all actives have a fitted effect of over 60% in size. Also: potency is read from the fitted curve at half-maximal effect.

Chain of Androgen receptor (Homo sapiens) (P10275 whole entry, looked up): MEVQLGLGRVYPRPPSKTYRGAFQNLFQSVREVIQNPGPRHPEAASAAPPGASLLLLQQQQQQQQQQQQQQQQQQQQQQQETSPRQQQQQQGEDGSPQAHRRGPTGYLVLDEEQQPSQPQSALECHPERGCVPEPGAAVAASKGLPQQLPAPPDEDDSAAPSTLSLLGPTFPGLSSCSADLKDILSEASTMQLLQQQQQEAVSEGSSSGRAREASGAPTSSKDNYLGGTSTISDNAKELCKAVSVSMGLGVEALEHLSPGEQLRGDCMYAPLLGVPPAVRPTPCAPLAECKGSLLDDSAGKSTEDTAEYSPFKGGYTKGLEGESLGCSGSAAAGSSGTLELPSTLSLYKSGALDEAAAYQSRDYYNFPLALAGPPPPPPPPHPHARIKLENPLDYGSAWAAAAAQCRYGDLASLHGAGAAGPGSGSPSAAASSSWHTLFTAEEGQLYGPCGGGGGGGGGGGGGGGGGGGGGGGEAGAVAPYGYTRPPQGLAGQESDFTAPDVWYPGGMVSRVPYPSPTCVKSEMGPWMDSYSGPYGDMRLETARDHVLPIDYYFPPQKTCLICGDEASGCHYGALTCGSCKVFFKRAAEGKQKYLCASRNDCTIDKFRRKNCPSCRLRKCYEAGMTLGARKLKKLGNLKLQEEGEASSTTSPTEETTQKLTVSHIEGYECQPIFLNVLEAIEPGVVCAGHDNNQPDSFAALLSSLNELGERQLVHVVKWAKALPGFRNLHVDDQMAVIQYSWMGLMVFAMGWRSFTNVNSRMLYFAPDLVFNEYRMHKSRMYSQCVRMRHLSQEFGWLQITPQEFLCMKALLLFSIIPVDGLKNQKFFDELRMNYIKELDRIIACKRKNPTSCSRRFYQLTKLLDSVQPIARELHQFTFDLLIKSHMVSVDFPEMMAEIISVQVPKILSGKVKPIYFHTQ
Chain of Glucocorticoid receptor (Homo sapiens) (P04150 whole entry, looked up): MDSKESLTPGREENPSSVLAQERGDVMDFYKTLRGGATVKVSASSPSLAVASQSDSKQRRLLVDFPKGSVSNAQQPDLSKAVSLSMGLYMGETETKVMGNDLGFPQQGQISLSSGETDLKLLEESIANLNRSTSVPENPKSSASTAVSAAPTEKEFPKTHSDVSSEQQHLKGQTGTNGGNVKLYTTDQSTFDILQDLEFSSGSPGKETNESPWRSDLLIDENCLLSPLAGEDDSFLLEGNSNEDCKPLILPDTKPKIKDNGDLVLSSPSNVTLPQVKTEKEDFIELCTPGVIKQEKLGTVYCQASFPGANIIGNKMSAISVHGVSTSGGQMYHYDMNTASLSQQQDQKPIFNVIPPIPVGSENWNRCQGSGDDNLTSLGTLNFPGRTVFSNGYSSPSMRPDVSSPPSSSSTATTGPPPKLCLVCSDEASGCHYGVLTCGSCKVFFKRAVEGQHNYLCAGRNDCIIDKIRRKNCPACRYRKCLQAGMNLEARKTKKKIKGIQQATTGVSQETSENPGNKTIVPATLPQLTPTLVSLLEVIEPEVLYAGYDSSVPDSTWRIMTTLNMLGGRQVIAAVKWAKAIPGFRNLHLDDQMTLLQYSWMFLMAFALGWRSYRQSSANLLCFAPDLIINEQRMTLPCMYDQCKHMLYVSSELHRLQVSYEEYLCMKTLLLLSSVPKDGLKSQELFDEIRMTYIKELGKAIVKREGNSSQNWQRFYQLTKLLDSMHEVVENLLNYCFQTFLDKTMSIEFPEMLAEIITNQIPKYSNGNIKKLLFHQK

As to `CCCCCCCCCC(C)=O`, the molecule was classed as inactive in [1], in assay [2], in assay [3], in assay [4], in assay [5] and in assay [6]. Moreover, the result in [7], in assay [8], in assay [10], in assay [15] and in assay [16] was inactive. In addition, the Potency entry in assay [9], in assay [11], in assay [12], in [13], in assay [14] and in [17] was “inactive” each time. The Potency result in [18] is “inactive”.
In the case of `COc1ccc(S(=O)(=O)N2c3ccc(Cl)cc3[C@@](O)(c3ccccc3Cl)[C@H]2C(=O)N2CCC[C@@H]2C(N)=O)cc1OC`, the outcome in assay [1], in assay [2], in assay [3], in [4], in [5] and in assay [6] was inactive. The result in assay [7], in assay [8] and in [10] was inactive. In addition, the Potency result in assay [9], in assay [11], in assay [12], in assay [13] and in assay [17] was “inactive” each time.
Turning to `CC(=O)/C=C/C1C(C)=CCC(C)C1(C)C` (stereo unspecified), the result in assay [1], in [2], in assay [3], in assay [4], in assay [5] and in assay [6] was inactive. Besides, the result in assay [7], in assay [8] and in [10] was inactive. Also, the Potency result in assay [9] and in [13] was “inactive” each time. In assay [19], the Potency was 48.6 µM (active).
For the molecule `Cc1cc(Cl)c(C)cc1Cl`, the call in assay [1], in assay [2], in assay [3], in assay [4], in assay [5] and in assay [6] was inactive. For the same molecule, the molecule was called inactive in [7], in assay [8], in assay [10], in assay [15] and in assay [16]. The Potency result in assay [9], in assay [12], in assay [13] and in [18] was “inactive” in each case.
As to `CC(C)(C)OC(=O)c1ccc(O)cc1`, the call in assay [1], in [2], in assay [3], in [4], in assay [5] and in [6] was inactive. For the same molecule, the call in [7], in [8] and in assay [16] was inactive. The Potency entry in [9], in assay [11], in [12], in assay [13], in [17] and in assay [18] was “inactive” each time.
Take `CCCCC(CC)COCCO` (stereo unspecified): the call in assay [1], in assay [2], in assay [3], in [4], in assay [5] and in assay [6] was inactive. For the same molecule, the result in assay [7], in assay [8] and in assay [10] was inactive. Moreover, the Potency entry in assay [9], in assay [11], in assay [12], in assay [19], in assay [13] and in assay [17] was “inactive” each time.
As for `COP(=O)(OC)OC(c1ccc(Cl)cc1)P(=O)(OC)OC` (stereo unspecified), the molecule was called inactive in assay [1], in assay [2], in assay [3], in assay [4], in [5] and in [6]. Also, the result in [7], in assay [8] and in [10] was inactive. For the same molecule, the Potency result in assay [9], in [11], in [19], in assay [13] and in assay [17] was “inactive” each time.
As for `CCCCCCN`, the result in [1], in assay [2], in assay [3], in [4], in assay [5] and in assay [6] was inactive. The molecule was called inactive in assay [7], in assay [8] and in assay [10]. The Potency entry in assay [9], in assay [11], in assay [12], in assay [13] and in assay [17] was “inactive” in each case.
`Cc1cc(NC(=O)C2=C(O)c3ccccc3S(=O)(=O)N2C)no1`: the molecule was classed as inactive in assay [1], in assay [2], in assay [3], in assay [4], in assay [5] and in [6]. The result in assay [7] and in [8] was inactive. Besides, the Potency result in assay [9], in assay [11], in assay [12], in assay [19], in [13] and in assay [17] was “inactive” throughout.
